Jurkat NFkB inh: inhibitors of the PMA/ionomycin-induced NF-kB reporter in Jurkat cells; inhibition, % at 4 µM; PMA/ionomycin-induced NF-kB luciferase reporter, luminescence; 0.53% of 330,000 active; AID 435003; in the data active means inhibition above about 50%
MITF TRPM1 inh: inhibitors of MITF-driven TRPM1 promoter in melanoma cells. 0.83% of 330,000 active. inhibition, % at 12.5 µM. SK-MEL-5 TRPM1 promoter luciferase, 24 h;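 active means mean inhibition across replicates of 60% or more, whatever share of single replicates reaches that level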
LMP1 NFkB inh: Epstein-Barr LMP1 NF-kappaB reporter inhibition | LMP1-induced NF-kappaB luciferase reporter cells, luminescence | inhibition, % at 12.5 µM | 0.69% of 350,000 active | AID 504558; in the data active means inhibition above about 41%
Gli-Sufu block: antagonists of Gli-Sufu signaling; Sufu-KO-LIGHT fibroblasts, Gli luciferase reporter luminescence; inhibition, % at 5 µM; 0.74% of 340,000 active; AID 588413;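 active means inhibition above about 55%, limit read from the data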
Shn3 3UTR inh: reduces Shn3 3'UTR luciferase signal in osteoblasts; Clone20 osteoblast Shn3 3'UTR firefly luciferase, 24 h; inhibition, % at 12.5 µM; 0.52% of 360,000 active; AID 588674;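 active means mean inhibition of at least 75% with every replicate also reaching 75%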
697 NFkB inh: inhibitors of the PMA/ionomycin-induced NF-kB reporter in 697 B cells; 697 B-cell NF-kB luciferase reporter, 16 h; inhibition, % at 4 µM; 0.33% of 330,000 active; AID 435022; in the data active means inhibition above about 35%
Numbers stand for hits; n = inactive; x = no result shown. An excerpt weighted towards active compounds, which were near 2.3% of everything screened.

SMILES	Jurkat NFkB inh	MITF TRPM1 inh	LMP1 NFkB inh	Gli-Sufu block	Shn3 3UTR inh	697 NFkB inh
Cc1ccc(SCC(=O)OC(C)C(=O)NC2(C#N)CCCCC2)cc1 (configuration not stated)	n	n	n	n	n	n
Cc1cc(C)n(-c2nc(Nc3ccccc3C(F)(F)F)nc(-n3nc(C)cc3C)n2)n1	n	n	n	n	97.2	n
Cc1cc(NC(=O)CSc2nc3c(c(=O)n2CCc2ccccc2)SC(C)C3)no1 (configuration not stated)	n	n	77.2	n	n	n
CCCNC(=O)/C=C/c1ccc(S(=O)(=O)Nc2ccccc2OC)cc1	n	n	n	n	n	n
Cc1ccccc1-c1nc(CN2CCC(C(=O)NCCCN3CCCC(C)C3)CC2)c(C)o1 (configuration not stated)	n	93.7	n	n	n	n
COC(=O)C1=C(C)N(Cc2ccccc2)C(=NCCc2cccnc2)N[C@H]1c1ccc(Br)cc1	n	78	n	n	n	n
O=C1N[C@@H](Cc2cn(S(=O)(=O)c3ccc(F)cc3)c3ccccc23)C(=O)N[C@H]1Cc1ccccc1	n	x	x	x	x	n
Cc1cc(C(=O)N/N=C/c2cccc([N+](=O)[O-])c2)c(C)n1-c1ccccc1	n	n	n	n	n	n
C/C(=N\Nc1ncc(Cl)cc1Cl)c1ccccn1	x	95	85	76	86	x
CCCCCc1cc(=O)oc2c(C(CCN(CC)CC)c3cc(OC)c(OC)c(OC)c3)c(OC)cc(OC)c12 (configuration not stated)	n	93	n	n	n	n
COc1ccc(NC(=O)C2CCN(S(=O)(=O)c3ccc4c(c3)NC(=O)C(C)S4)CC2)cc1 (configuration not stated)	n	n	n	n	n	n
COc1ccc(NC(=O)c2cc([N+](=O)[O-])ccc2O)cc1	n	84	75	n	n	n
O=C(CCN1C(=O)C2C3C=CC(C3)C2C1=O)N1CCN(c2ccccc2Cl)CC1 (configuration not stated)	n	n	85	n	n	n
N=C1C(c2nc3ccccc3c(=O)[nH]2)=C(O)CN1CCc1ccccc1	n	n	n	n	n	n
COc1ccc(OC)c(C2NC(=O)N(C)C(C)=C2C(=O)OCc2ccccc2)c1 (configuration not stated)	n	n	n	n	n	n
Cc1ccc2cccc(OCC(=O)NCCC3=CCCCC3)c2n1	n	n	n	n	n	n
Cc1ccccc1C(=O)O/N=C(\N)c1ccncc1	n	n	56.0	n	n	n
CC(=O)c1ccc(-n2nnnc2SCC(=O)N2CCc3ccccc3C2)cc1	x	n	49	n	n	x
O=S(=O)(/N=S1\CC=CCN1S(=O)(=O)c1ccccc1)c1ccccc1 (configuration not stated)	x	n	n	n	93.5	x
O=C(Cn1cnc([N+](=O)[O-])c1)NCc1ccc(F)cc1	n	n	n	n	n	n
CCC(C)(C)c1ccc(OCCCC[n+]2cccc(C)c2)c(C(C)(C)CC)c1	x	98	n	87	88	x
O=C1CSC(=S)N1Cc1ccccc1	x	x	41.5	x	n	x
CN1CCC[C@H]1CCNc1ccc2c(=O)c3ccccc3n(C)c2c1	x	n	n	n	n	x
CC(C)(C)C1CCC(CN2C(Nc3ccccc3)=NC[C@@H]2Cc2ccccc2)CC1 (some centres not stated)	n	95	n	n	n	n
Cc1cc(C)c([C@@H]2C[C@H]3CN(C4CCCC4)C(=O)[C@]34CCCN24)c(-n2cccn2)c1	n	n	n	n	n	n
SMILES	Jurkat NFkB inh	MITF TRPM1 inh	LMP1 NFkB inh	Gli-Sufu block	Shn3 3UTR inh	697 NFkB inh
Cc1nn(-c2ccccc2)c(Cl)c1C(=O)NCCCCNC(=O)c1c(C)nn(-c2ccccc2)c1Cl	n	n	60.6	n	n	n
CCSc1nc2ccc(OC)cc2cc1C#N	n	n	77.6	n	n	n
N#CC1=C(N)OC2=C(C(=O)CCC2)[C@]12C(=O)N(CC(N)=O)c1ccccc12	n	n	n	n	n	n
CCn1c(N)nc2c1c(=O)n(C)c(=O)n2C	n	n	n	n	n	n
Cn1c(=O)c2c(nc(NCc3ccco3)n2C/C=C/c2ccccc2)n(C)c1=O	n	n	42	n	88	n
Cc1cc(NC(=O)CCS(=O)(=O)c2nc(-c3ccccc3)cc(C(F)(F)F)n2)no1	n	84.7	n	n	n	n
CC(C)c1ccc(C(=O)NCc2ccc(Cl)cc2)cc1	n	n	n	n	n	n
